Data published in publication PMC7862700, “An all-to-all approach to the identification of sequence-specific readers for epigenetic DNA modifications on cytosine”.

Key:
Assay in all cases: DAPPL (digital affinity profiling via proximity ligation, sequencing); 10 mM Tris-HCl pH 7.5, 50 mM NaCl, 1 mM DTT, 4% glycerol, room temperature, 30 min; GST-TFs on glutathione beads, 16-mer random dsDNA library, 0.1% formaldehyde crosslink after washing; high values mean tight binding
Conditions in all cases: protein: recombinant; tags: N-terminal GST; dsDNA, one strand shown
[1] = molecular target: T1, ELK3 (Homo sapiens, UniProt P41970 1-407)
T1 sequence: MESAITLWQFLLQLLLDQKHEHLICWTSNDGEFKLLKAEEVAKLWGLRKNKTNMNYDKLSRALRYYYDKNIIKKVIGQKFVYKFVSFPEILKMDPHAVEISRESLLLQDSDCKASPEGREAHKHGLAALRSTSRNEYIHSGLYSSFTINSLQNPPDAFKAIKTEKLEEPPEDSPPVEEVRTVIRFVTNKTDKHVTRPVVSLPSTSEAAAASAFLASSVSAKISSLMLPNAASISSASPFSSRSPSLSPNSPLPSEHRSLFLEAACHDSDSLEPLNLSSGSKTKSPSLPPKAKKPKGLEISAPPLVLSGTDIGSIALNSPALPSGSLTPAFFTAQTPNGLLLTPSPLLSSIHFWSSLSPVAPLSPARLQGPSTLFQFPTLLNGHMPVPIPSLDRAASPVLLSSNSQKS
Method in brief: (§1)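 A tag-only sample was pooled with DNA-barcoded human transcription factors that had been expressed in yeast as GST fusions and captured on glutathione beads. The pools were incubated for 30 min at room temperature with 200 nmole of a random double-stranded 16-mer DNA library in Tris/NaCl/DTT/glycerol buffer, then washed, crosslinked with 0.1% formaldehyde, proximity-ligated (BsaI/T4 ligase, 1 h, 37 °C), PCR-amplified and sequenced on an Illumina NextSeq500. Binding signal is each hexamer's read frequency for a factor divided by its frequency for the tag-only sample.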

[2] = molecular target: T2, ELK4 (Homo sapiens, UniProt P28324-2 1-405)
T2 sequence: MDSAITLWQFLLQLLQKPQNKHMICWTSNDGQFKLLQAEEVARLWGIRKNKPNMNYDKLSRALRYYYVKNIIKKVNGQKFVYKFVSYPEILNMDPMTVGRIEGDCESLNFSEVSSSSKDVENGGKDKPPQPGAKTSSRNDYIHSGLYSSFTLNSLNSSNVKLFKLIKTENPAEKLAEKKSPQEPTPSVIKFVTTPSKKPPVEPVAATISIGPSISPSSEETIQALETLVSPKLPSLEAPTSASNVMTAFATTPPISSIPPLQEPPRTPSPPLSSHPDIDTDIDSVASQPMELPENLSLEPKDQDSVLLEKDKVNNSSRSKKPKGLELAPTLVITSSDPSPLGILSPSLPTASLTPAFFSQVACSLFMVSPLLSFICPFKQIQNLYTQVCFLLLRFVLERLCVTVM
Method in brief: as §1

[3] = molecular target: T3, ETV2 (Homo sapiens, UniProt O00321 1-342)
T3 sequence: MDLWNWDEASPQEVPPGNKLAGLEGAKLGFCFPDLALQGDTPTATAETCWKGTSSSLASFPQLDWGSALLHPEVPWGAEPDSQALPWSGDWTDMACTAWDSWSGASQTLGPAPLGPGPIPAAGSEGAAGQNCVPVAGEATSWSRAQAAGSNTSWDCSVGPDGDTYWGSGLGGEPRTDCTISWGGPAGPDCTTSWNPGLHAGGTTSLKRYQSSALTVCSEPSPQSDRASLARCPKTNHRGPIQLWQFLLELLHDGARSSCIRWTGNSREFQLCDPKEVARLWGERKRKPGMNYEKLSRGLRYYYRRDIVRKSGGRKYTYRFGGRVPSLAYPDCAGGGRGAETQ
Method in brief: as §1

[4] = molecular target: T4, ELF3 (Homo sapiens, UniProt P78545 1-371)
T4 sequence: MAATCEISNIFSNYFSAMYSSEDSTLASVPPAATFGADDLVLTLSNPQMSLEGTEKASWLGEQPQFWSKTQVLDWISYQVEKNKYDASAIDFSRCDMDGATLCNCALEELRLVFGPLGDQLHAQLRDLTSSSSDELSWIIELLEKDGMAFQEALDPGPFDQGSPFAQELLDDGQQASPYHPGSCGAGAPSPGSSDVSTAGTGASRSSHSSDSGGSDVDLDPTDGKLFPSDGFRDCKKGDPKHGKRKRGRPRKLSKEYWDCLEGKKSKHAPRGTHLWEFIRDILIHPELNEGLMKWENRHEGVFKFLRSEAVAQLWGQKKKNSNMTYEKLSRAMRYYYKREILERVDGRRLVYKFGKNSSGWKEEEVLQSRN
Method in brief: as §1

[5] = molecular target: T5, ERF (Homo sapiens, UniProt P50548 1-548)
T5 sequence: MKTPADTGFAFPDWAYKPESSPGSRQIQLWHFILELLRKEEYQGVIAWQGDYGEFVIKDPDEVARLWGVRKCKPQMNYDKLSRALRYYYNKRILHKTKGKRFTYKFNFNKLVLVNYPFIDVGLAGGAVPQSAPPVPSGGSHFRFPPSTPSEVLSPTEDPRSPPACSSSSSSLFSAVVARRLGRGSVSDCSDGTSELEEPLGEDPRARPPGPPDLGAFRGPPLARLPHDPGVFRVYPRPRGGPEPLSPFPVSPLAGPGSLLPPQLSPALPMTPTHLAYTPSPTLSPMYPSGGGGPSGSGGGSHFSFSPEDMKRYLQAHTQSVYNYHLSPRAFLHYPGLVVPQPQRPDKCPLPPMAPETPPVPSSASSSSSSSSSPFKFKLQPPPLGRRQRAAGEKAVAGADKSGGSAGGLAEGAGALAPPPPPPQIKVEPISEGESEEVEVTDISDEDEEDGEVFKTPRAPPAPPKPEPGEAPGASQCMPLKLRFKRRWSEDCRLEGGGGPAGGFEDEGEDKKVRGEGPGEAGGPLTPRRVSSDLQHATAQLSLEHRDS
Method in brief: as §1

[6] = molecular target: T6, ETV3L (Homo sapiens, UniProt Q6ZN32 1-361)
T6 sequence: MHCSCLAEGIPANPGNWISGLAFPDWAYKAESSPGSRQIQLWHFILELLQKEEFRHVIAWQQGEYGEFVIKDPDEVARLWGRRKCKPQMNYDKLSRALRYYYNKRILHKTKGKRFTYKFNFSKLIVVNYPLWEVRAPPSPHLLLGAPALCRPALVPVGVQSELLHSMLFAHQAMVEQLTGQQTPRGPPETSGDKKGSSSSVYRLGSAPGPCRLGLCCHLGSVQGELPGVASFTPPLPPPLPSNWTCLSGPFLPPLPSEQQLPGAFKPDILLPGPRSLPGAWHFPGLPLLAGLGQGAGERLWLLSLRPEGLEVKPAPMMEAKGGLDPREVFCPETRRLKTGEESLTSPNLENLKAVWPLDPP
Method in brief: as §1

[7] = molecular target: T7, ETS2 (Homo sapiens, UniProt P15036 1-469)
T7 sequence: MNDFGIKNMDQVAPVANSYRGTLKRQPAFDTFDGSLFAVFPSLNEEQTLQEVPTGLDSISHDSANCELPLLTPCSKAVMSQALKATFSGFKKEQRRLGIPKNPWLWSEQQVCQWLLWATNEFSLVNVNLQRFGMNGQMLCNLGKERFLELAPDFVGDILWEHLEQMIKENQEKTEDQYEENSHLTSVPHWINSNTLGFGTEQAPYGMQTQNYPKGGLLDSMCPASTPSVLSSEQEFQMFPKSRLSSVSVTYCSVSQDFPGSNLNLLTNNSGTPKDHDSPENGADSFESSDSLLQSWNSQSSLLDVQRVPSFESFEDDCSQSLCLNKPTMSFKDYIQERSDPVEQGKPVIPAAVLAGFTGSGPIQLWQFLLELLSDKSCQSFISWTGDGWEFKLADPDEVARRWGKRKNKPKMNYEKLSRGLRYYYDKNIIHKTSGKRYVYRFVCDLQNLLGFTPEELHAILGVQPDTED
Method in brief: as §1

[8] = molecular target: T8, ELK1 (Homo sapiens, UniProt P19419 1-428)
T8 sequence: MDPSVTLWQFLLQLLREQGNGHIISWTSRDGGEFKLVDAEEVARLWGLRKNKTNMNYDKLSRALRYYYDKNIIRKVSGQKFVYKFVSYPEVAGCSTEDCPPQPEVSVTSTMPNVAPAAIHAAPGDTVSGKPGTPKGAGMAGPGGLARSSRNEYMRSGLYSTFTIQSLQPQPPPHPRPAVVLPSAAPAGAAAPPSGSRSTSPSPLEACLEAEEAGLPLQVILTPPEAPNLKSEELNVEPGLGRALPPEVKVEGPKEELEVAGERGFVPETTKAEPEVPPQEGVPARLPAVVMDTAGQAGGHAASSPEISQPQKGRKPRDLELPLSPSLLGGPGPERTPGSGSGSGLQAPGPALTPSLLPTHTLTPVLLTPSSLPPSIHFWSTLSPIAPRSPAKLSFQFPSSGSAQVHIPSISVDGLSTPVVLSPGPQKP
Method in brief: as §1

[9] = molecular target: ELF1 (Homo sapiens, UniProt P32519 1-619)
Method in brief: as §1

[10] = molecular target: T9, FEV (Homo sapiens, UniProt Q99581 1-238)
T9 sequence: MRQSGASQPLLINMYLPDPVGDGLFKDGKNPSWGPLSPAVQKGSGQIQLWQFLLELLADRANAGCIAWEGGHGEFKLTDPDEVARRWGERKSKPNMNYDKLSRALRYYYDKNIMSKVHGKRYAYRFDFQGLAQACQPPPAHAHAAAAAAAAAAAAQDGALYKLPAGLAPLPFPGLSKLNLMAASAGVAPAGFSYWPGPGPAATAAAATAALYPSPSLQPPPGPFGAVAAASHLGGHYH
Method in brief: as §1

[11] = molecular target: ETV1 (Homo sapiens, UniProt P50549 1-477)
Method in brief: as §1

[12] = molecular target: T10, SPDEF (Homo sapiens, UniProt O95238 1-335)
T10 sequence: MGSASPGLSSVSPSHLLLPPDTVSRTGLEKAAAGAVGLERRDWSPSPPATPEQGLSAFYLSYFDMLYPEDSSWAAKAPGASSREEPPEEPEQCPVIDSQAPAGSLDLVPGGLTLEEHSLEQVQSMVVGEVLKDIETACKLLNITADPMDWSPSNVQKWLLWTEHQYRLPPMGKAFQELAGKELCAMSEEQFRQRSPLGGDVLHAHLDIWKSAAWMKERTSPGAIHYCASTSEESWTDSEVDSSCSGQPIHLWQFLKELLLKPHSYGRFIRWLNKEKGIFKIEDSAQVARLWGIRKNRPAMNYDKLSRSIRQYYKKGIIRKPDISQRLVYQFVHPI
Method in brief: as §1

[13] = molecular target: T11, GABPA (Homo sapiens, UniProt Q06546 1-454)
T11 sequence: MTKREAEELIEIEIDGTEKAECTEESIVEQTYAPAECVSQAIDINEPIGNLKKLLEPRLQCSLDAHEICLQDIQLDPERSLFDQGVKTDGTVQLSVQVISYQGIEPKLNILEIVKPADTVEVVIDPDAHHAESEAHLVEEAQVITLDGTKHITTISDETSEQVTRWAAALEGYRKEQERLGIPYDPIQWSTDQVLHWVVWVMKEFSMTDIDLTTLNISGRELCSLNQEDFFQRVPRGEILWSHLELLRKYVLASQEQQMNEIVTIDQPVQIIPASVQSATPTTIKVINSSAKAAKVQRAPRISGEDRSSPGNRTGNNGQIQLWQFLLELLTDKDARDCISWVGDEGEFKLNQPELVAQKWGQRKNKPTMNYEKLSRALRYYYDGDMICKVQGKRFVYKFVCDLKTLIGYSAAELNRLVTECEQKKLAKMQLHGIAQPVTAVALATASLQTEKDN
Method in brief: as §1

Chain of ELF1 (P32519 whole entry): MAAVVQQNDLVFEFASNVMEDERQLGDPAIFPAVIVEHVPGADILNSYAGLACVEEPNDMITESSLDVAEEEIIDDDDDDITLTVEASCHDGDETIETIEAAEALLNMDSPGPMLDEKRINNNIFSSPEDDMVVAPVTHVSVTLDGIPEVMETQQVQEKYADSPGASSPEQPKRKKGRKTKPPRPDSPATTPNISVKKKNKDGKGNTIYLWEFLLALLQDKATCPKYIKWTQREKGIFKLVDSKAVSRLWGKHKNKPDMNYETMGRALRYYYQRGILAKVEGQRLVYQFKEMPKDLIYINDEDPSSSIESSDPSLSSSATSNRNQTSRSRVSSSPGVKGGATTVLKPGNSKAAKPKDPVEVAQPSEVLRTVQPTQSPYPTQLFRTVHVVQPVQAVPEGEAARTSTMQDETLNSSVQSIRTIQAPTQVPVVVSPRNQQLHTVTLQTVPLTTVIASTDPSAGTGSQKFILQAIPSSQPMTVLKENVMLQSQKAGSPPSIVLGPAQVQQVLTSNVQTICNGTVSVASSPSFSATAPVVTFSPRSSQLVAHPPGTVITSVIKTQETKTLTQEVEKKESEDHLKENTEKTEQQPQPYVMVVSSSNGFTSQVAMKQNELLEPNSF
Chain of ETV1 (P50549 whole entry): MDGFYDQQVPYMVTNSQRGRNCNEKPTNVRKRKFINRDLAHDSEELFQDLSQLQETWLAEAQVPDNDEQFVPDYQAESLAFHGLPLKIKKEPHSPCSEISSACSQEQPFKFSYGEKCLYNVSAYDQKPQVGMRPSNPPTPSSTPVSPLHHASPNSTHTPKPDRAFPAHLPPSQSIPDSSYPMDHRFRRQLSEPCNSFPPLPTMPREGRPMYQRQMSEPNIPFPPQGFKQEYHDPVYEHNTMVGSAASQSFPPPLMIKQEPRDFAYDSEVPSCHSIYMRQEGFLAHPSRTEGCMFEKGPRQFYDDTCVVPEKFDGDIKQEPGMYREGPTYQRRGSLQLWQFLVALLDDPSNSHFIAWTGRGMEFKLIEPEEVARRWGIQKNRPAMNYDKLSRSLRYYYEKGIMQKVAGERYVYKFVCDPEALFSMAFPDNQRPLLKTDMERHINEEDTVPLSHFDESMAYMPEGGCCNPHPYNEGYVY

For CAGTAT, the binding signal [1] was 1.03 fold enrichment (6-mer frequency, TF over GST control), the binding signal [2] was 1.06 fold enrichment (6-mer frequency, TF over GST control) and the binding signal [3] was 1.08 fold enrichment (6-mer frequency, TF over GST control). The binding signal [4] was 1.1 fold enrichment (6-mer frequency, TF over GST control), the binding signal [5] was 1.1 fold enrichment (6-mer frequency, TF over GST control) and the binding signal [6] was 1.02 fold enrichment (6-mer frequency, TF over GST control). For the same sequence, the binding signal [7] was 1.02 fold enrichment (6-mer frequency, TF over GST control).
In the case of GCCACA, the binding signal [8] is reported as 1.02 fold enrichment (6-mer frequency, TF over GST control), the binding signal [9] is reported as 1.01 fold enrichment (6-mer frequency, TF over GST control) and the binding signal [10] is reported as 1.06 fold enrichment (6-mer frequency, TF over GST control). The binding signal [4] was 1.07 fold enrichment (6-mer frequency, TF over GST control) and the binding signal [11] was 1.08 fold enrichment (6-mer frequency, TF over GST control).
GTGTTG was tested, and the binding signal [2] was 1.06 fold enrichment (6-mer frequency, TF over GST control) and the binding signal [12] was 1.01 fold enrichment (6-mer frequency, TF over GST control).
With AGCAAG the binding signal [3] was 1.02 fold enrichment (6-mer frequency, TF over GST control).
In the case of GTAACG, the binding signal [2] is reported as 1.03 fold enrichment (6-mer frequency, TF over GST control) and the binding signal [3] is reported as 1.08 fold enrichment (6-mer frequency, TF over GST control).
With GACCAA the binding signal [8] was 1.05 fold enrichment (6-mer frequency, TF over GST control), the binding signal [13] was 1.04 fold enrichment (6-mer frequency, TF over GST control) and the binding signal [9] was 1.02 fold enrichment (6-mer frequency, TF over GST control). The binding signal [2] was 1.01 fold enrichment (6-mer frequency, TF over GST control).
